An excerpt weighted towards active compounds, which were near 8% of everything screened.
MCF10A rereplic = A quantitative high throughput screen for small molecules that induce DNA re-replication in MCF 10a normal breast cells; MCF 10A DNA re-replication, Hoechst nuclear intensity, 48 h; 350,000 compounds, 2.9% hits; Potency, µM (highest dose often 46.1 µM), for the others: top-dose activity, positive = re-replication, most hits filed as activators; further: % of control where 0% means no effect; nearly all actives have a fitted effect of over 50% in size
KB-V1 cytotox = qHTS assay for MDR1-selective chemotherapeutics: Primary screen using the drug-selected MDR subline cells KB-V1; KB-V1 MDR cells viability, CellTiter-Glo, 72 h; Potency, µM (titrated, usually from 46.1 µM), hits mostly cytotoxic; 400,000 compounds, 3.4% hits; further: on the % scale 0 is the no-effect control and ±100 the full control effect; nearly all actives have a fitted effect of over 60% in size
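Following 72 h at 37 degrees C with compound, KB-V1 cell viability was read by CellTiter-Glo luminescence, medium being phenol-red-free DMEM plus 10% FBS; concentration-response parameters came from normalized, curve-fitted qHTS data.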
KB-3-1 cytotox = qHTS assay for MDR1-selective chemotherapeutics: Primary screen using the parental adenocarcinoma cell KB-3-1; Potency, µM (top dose mostly 46.1 µM), actives largely listed as cytotoxic; AID 1347075, 2019; KB-3-1 viability, CellTiter-Glo ATP luminescence, 72 h; 400,000 compounds, 1.4% hits; further: on the % scale 0 is the no-effect control and ±100 the full control effect; nearly all actives have a fitted effect of over 60% in size
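Cytotoxicity in the drug-sensitive parental line KB-3-1 was scored as loss of CellTiter-Glo luminescence following 72 h incubation with compound. Values come from curve fitting of normalized concentration-response data.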
SW480 rerep = A quantitative high throughput screen for small molecules that induce DNA re-replication in SW480 colon adenocarcinoma cells. 340,000 compounds, 1.8% hits. AID 624297, 2012. SW480 DNA re-replication, Hoechst DNA content imaging, 48 h. Potency, µM (doses to about 46.1 µM), for inactives: top-dose re-replication activation, hits mostly activators; further: % of control where 0% means no effect; nearly all actives have a fitted effect of over 55% in size
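Per well, 250 cells were exposed to pinned compound for 48 hr. Nuclear DNA was visualised with Hoechst (40 min, 37 C) and total object intensity recorded by fluorescence scanning.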
HT1080 IDH1KD tx = qHTS for induction of synthetic lethality in tumor cells producing 2HG: qHTS for the HT-1080-IDH1KD cell line | HT-1080 IDH1 knockdown viability, ATP luminescence, 48 h | Potency, µM (top dose mostly 46.1 µM), without a hit: at the top dose activity, negative = toxicity, actives largely listed as cytotoxic | 360,000 compounds, 2% hits | AID 686971, 2013;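 further: 0% = DMSO wells and -100% = cell-free medium wells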
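Assay cells: HT-1080 with IDH1 knockdown, 750 per well, RPMI/5% FBS. Exposure: 48 h at 37 °C following 2 h pre-incubation. Read: CellTiter-Glo luminescence; fitted concentration-response, curve class assigned.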
HT1080-NT tox = qHTS for induction of synthetic lethality in tumor cells producing 2HG: qHTS for the HT-1080-NT fibrosarcoma cell line | Potency, µM (top dose mostly 46.1 µM), for the others: at the top dose activity, negative = less viability, usual class: cytotoxic | 360,000 compounds, 1.6% hits | HT-1080-NT fibrosarcoma viability, CellTiter-Glo ATP luminescence, 48 h;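 further: NT is the 2HG producing partner of a matched IDH1 knockdown line; 0% = DMSO-treated cells and -100% = media-only wells without cells; nearly all actives have a fitted effect of over 55% in size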
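A 48-hour cytotoxicity screen used HT-1080-NT cells plated 2 hours before compound delivery. ATP-based CellTiter-Glo luminescence measured viability, normalized to DMSO and no-cell controls.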
Active calls of the source: *; i = inactive; ? = inconclusive; / = not tested or not shown; [ ] = remark or other dose. The call rests on the fitted dose curve; in most records, active means well fitted curve in the direction sought with a large enough effect; inconclusive means small, poorly fitted or top-dose-only effect, or another doubt; inactive means no such curve, though single readings can be large; an effect the other way counts as inactive or inconclusive. Potency means the concentration at half of the fitted maximal effect.

SMILES	MCF10A rereplic	KB-V1 cytotox	KB-3-1 cytotox	SW480 rerep	HT1080 IDH1KD tx	HT1080-NT tox
O=C1CC(c2nc(-c3ccccc3)no2)CN1c1ccc2c(c1)OCCO2 (stereo not given)	/	i	i	/	/	/
Cn1c2ccccc2c(=O)c2ccc(-c3ccc4c(c3)OCO4)cc21	14.6µM*	?	?	?	-15.6%	-18.0%
O=C(N/N=C/c1c(O)ccc2ccccc12)c1cccnc1	?	?	?	0.82µM*	?	?
CN1CCN(C(=O)C2=C[C@H](c3csc4ccccc34)C[C@H](OCc3ccc(CO)cc3)O2)CC1	3.4%	i	i	-5.8%	-11.2%	-12.0%
Cc1cc(C)nc(Nc2nc(C(N)Cc3ccc(F)cc3)cs2)n1 (stereo not given)	/	?	?	/	13µM*	?
Brc1ccc(C2Nc3cccc4cccc(c34)N2)o1	14.6µM*	i	i	1.3%	-0.3%[9.24 µM]	?
CN1CC=C2C(C#N)=C(N)C(C#N)(C#N)[C@H](c3ccoc3)[C@H]2C1	-10.5%	i	i	-5.0%	-3.5%	-3.9%
COc1ccc(-n2c(=O)c3sc4ccccc4c3n(Cc3ccccc3)c2=O)cc1	/	i	i	/	/	/
CC(=O)c1cc2c(cc1NC(=O)CCc1c(C)nc3ncnn3c1C)OCO2	-5.1%	?	i	-4.4%	9.9%	3.1%
Cn1nccc1C(=O)N/N=C/c1c(O)ccc2ccccc12	16.4µM*	?	7.31µM*	?	?	?
Cc1ccc(NC(=O)C2CCCN2C(=O)c2cccs2)cc1C (stereo not given)	11.5%	i	i	-8.0%	-2.0%	5.4%
Cc1ccccc1NC(C)C(=O)N/N=C/c1ccccc1OCc1cccc(Br)c1 (stereo not given)	?	?	?	?	-25.3%	-14.9%
CC(C)N(CCNCC(O)COc1ccc(C(C)(C)c2ccccc2)cc1)C(C)C (stereo not given)	?	i	i	?	?	29.1µM*
Fc1ccc(-c2csc3ncnc(N4CCN(Cc5ccccc5)CC4)c23)cc1	-2.9%	/	/	-0.9%	6.2%	6.6%
O=C(N/N=C/c1c(O)ccc2ccccc12)Nc1ccccc1	11.8%	?	?	134.3%	-10.0%	-7.6%
Cc1ccc(S(=O)(=O)NNC(=O)c2ccc(C(=O)N(c3ccccc3)c3ccccc3)cc2)cc1	/	i	i	/	/	/
O=[N+]([O-])c1ccc(/C=C/c2ccnc3ccccc23)c([N+](=O)[O-])c1	/	i	i	/	/	/
COc1cc(-c2ccc3sc(-c4ccsc4)c(C#CCO)c3c2)cc(OC)c1OC	11.6µM*	i	i	0.4%	?	?
NC(=O)c1c(N)sc(=S)n1-c1ccccc1	6.51µM*	i	i	-1.4%[9.22 µM]	1.7%	0.1%
Cn1c(/C(C#N)=C/C2CC=CCC2)nc2ccccc21 (stereo not given)	-2.0%	i	i	-9.0%	?	?
Cc1cccn2c(=O)c3cc(C(=O)O)n(C)c3nc12	10.6%	i	i	17.7%	-12.6%	-9.7%
Cc1nc(C(=O)Nc2cc(Cl)ccc2Cl)nn1-c1cc(OC(C)C)c(Cl)cc1Cl	14.4%	14.6µM*	i	-5.1%	0.8%	?
CC(=O)N1CCN(S(=O)(=O)c2cccc(C(=O)OCC(=O)N3CC(=O)Nc4ccccc43)c2)CC1	-3.2%[9.22 µM]	i	i	-41.4%	-2.7%	-1.1%
COc1cccc(NC(=O)N2CCc3nc(NCc4cccc(Oc5ccccc5)c4)ncc3C2)c1	/	?	8.2µM*	/	?	?

Screening results: PubChem BioAssay, National Center for Advancing Translational Sciences (NCATS)
